Assay outcomes (PubChem BioAssay)
This is a sample that favours compounds with a hit; in the whole collection about 3.6% have one here.
mHTT CaM bind: inhibitors of human mutant huntingtin-calmodulin interaction; inhibition, % at 15 µM; AlphaScreen His-mHTT/GST-CaM binding, luminescence; P42858; 190,000 tested, 3.6% active
Pf apPOL block: Pf-apPOL DNA polymerase inhibition; AID 1794808; Recombinant Pf-apPOL, molecular beacon fluorescence, 1.5 h; inhibition, % at 10 µM; 210,000 tested, 0.25% active
Each line names hits and unclear results; the compound was inactive in the other large screens. No stated cut-off is given here; in the data, active means inhibition above about 50%; inactive means the rest.

COc1ccc(NCc2ccc(OC)c(OC)c2)cc1	none
O=C(NCC1CCN(C(=O)Nc2ccc(F)cc2)CC1)C(=O)NCC1CCCO1 (configuration not stated)	none
Cc1ccc(C=Nc2c(C)n(C)n(-c3ccccc3)c2=O)o1	none
Cc1cc(C)c(S(=O)(=O)N2CCCC(C)(C(=O)NCc3ccccc3)C2)c(C)c1 (configuration not stated)	mHTT CaM bind 59
COc1ccc(NS(=O)(=O)c2cc(Br)cc3c2N(C(C)=O)C(C)C3)cc1Cl (configuration not stated)	none
CN(C)c1ccc(NC(=O)CN2CCC(c3nc(-c4ccccc4Cl)no3)CC2)cc1	mHTT CaM bind 66
COc1cccc(Cc2nnc(-c3c(-c4ccccc4)noc3C)o2)c1	none (no result: mHTT CaM bind)
O[C@H]1C[C@H](c2ccccc2)N(CC2CCCCC2)C[C@@H]1n1cc(C2CC2)nn1	mHTT CaM bind 93
Cc1ccc(NC(=O)c2ccc(-c3cccc([N+](=O)[O-])c3)o2)cc1-c1nc2ncccc2o1	none
COc1c2c(cc3c1C(CC(=O)c1ccc(Cl)cc1)N(C)CC3)OCO2 (configuration not stated)	none
COc1ccc(-c2nc3n(n2)C(c2ccc(OC)cc2)C2=C(CCCC2=O)N3)cc1 (configuration not stated)	none
Cc1nnc(N2C(=O)C(O)=C(C(=O)c3ccco3)C2c2ccc(Cl)cc2)s1 (configuration not stated)	mHTT CaM bind 78.1
Cc1cccc(C)c1NC(=O)c1ccco1	none
COc1ccccc1N(CC(N)=O)S(=O)(=O)c1ccccc1	none
O=S(=O)(Nc1ccc(S(=O)(=O)Nc2cc(F)ccc2F)cc1)c1ccc(C(F)(F)F)cc1	none (no result: mHTT CaM bind)
O=C(NCc1ccccc1F)C1CCCN(C(=O)c2ccccc2F)C1 (configuration not stated)	none
O=C1NN(c2ccc(F)cc2)C(=O)/C1=C/c1cccc([N+](=O)[O-])c1	none
CSc1cccc(NC(=O)N2CCC(Cc3nc4cccnc4n3C(C)C)C2)c1 (configuration not stated)	none
CC(C)c1cc(C2CCCN2C(=O)Nc2ccc(Br)cc2F)no1 (configuration not stated)	none
CCOc1ccc(NC(=O)COc2cccc(NC(C)=O)c2)cc1	none
COc1ccc(Nc2nc(-c3ccc(C)c(C)c3)cs2)cc1	none
O=C(NCc1cccnc1)C(=O)Nc1cc(F)ccc1F	none
N#CC1=C(N)OC2=C(C(=O)CCC2)C1c1ccccc1 (configuration not stated)	none
COc1ccc(NC(=O)CN2C(=O)C(c3ccccc3)=NC23CCC(C)CC3)cc1OC (configuration not stated)	none
CC(C)N1CCN(C(=O)c2ccc3[nH]c4c(c3c2)CN(C(=O)C2CCC2)CC4)CC1	none
CN(C)c1ccc(N=C2C=CC(=O)C=C2)cc1	mHTT CaM bind 95 (no result: Pf apPOL block)
O=C(CN1C(=O)C(c2ccc(F)cc2)=NC12CCCCC2)Nc1ccc(Cl)cc1	mHTT CaM bind 77.5
O=C(Cc1ccc(Cl)cc1)Nc1ccccc1NC(=O)Cc1ccc(Cl)cc1	none
Cc1ccc(-n2c(SCc3ccccc3C)nc3[nH]ncc3c2=O)cc1	none
Cc1ccc(C2(O)CC(C(F)(F)F)=NN2C(=O)c2cccc(Cl)c2)cc1 (configuration not stated)	none
CN(C)CCNC(=O)c1ccc(I)cc1	none
O=C(c1cccs1)N1CCN(S(=O)(=O)c2cc3c4c(c2)CCC(=O)N4CCC3)CC1	none
Cc1cccc(CN2C(=O)CCc3c(C)nc(C)nc32)c1	Pf apPOL block 51.1
CN(C)Cc1c(O)ccc2c1OC(=Cc1ccccc1Br)C2=O	none
CC1=NOC(=O)/C1=C/c1ccc(OCc2ccc(F)cc2)c(Cl)c1	none
CNC(=O)[C@H]1O[C@@H](n2cnc3c(NCc4ccc(N)cc4)ncnc32)C(O)[C@H]1O (some centres not stated)	none (no result: mHTT CaM bind)
O=C(O)C1C2CC3C1C(=O)Oc1ccccc1C1c4sc(=O)[nH]c4SC2C13 (configuration not stated)	none
COc1ccccc1C1CC(c2ccc(Cl)c(Cl)c2)Nc2nc(N)nn21 (configuration not stated)	mHTT CaM bind 99.2
O=C1CC(NCCCN2CCOCC2)C(=O)N1c1ccc(Br)cc1 (configuration not stated)	mHTT CaM bind 53.6
Cc1ccc(C(=O)Nc2ccc3c(c2)Cc2ccccc2-3)cc1	none
O=C(Nc1ccc(F)c(F)c1)c1ccc(Cn2cc(Br)cn2)o1	none
COc1cc(OC)c(CNC2CCCC2)cc1Br	none
COc1ccc(C2CC(c3cc(Cl)ccc3O)=NN2)cc1OC (configuration not stated)	mHTT CaM bind 74
Cc1ccccc1OCC(=O)Nc1ccc(-c2nc3ncccc3o2)cc1	none
Cc1ccc(N2NC(=O)/C(=C\c3ccccc3OCC#N)C2=O)cc1Cl	mHTT CaM bind 78
C=C1CCN([C@@H](CC(C)C)C(=O)NCc2cc(OC)c(OC)c(OC)c2)S(=O)(=O)c2ccccc21	none
O=C(O)CN(CC(=O)O)C(Cc1ccccc1)C(=O)O (configuration not stated)	none
COc1ccccc1CNc1ccc2c(c1)ncn2-c1ccccc1OC	mHTT CaM bind 62
COc1cccc(C(=O)Nc2ccc(C)cc2Br)c1	none
O=C1NC(=Nc2ccccc2)S/C1=C/c1cccc(O)c1	none
Cc1cc(NC(=O)CSc2nnc(C3COc4ccccc4O3)o2)no1 (configuration not stated)	mHTT CaM bind 72.1
CCc1[nH]nc2c1C1(C(C#N)=C(N)O2)c2ccccc2-c2ccccc21	none
Cc1ccc(-c2ncc(C(=O)Nc3ccccc3Cl)c(-c3ccncc3)n2)cc1	Pf apPOL block 56
Cc1nn(-c2ccc(C(=O)N3CCCC3)cc2)c2c1C(=O)CC(C)(C)C2	none
Cc1nc(N)sc1-c1csc(Nc2ccc([N+](=O)[O-])cc2)n1	mHTT CaM bind 99
O=C1NN(c2ccc(Br)cc2)C(=O)/C1=C/c1ccc([N+](=O)[O-])o1	mHTT CaM bind 97.0
CC(C)(Oc1ccc(Cl)cc1)C(=O)NCCc1ccccc1	none
CCCc1nn(-c2ccc(Cl)c(Cl)c2)c(C(C)C)c1C(=O)N1CCOCC1	mHTT CaM bind 62
Cc1ccc(C(=O)Nc2ccc(N3CCN(C(=O)c4ccccc4F)CC3)nc2)cc1	none
COc1cccc(CNC(=O)c2c[nH]n3c(=O)c(Cc4ccccc4F)c(C)nc23)c1	mHTT CaM bind 72
Cc1ccc(NC(=O)c2cccc([N+](=O)[O-])c2C)cc1Cl	none
Cc1cccc(Nc2nc(C)c(C(=O)N3CCN(c4ccccc4)CC3)s2)n1	none
Cc1n[nH]c(C)c1S(=O)(=O)N1CCc2c(c(-c3nc(-c4ccccc4)no3)nn2C)C1	mHTT CaM bind 52.6
CCC[C@H]1[C@@H](OC(=O)NCc2cccc(C(F)(F)F)c2)CC[C@@]23CCCN2C(=O)CCC[C@@H]13	none
CC1Cc2ccccc2N1S(=O)(=O)c1cc(Br)cc2c1N(C(=O)C1CC1)CC2 (configuration not stated)	none
Cc1ccc(C)c(NC(NC(=O)N(C)C)C(Cl)(Cl)Cl)c1 (configuration not stated)	none
Cc1cc(-c2ccccc2)nc2cc(C(=O)Nc3ccc4c(c3)OCO4)nn12	none
COc1cccc(-c2cc3n(n2)CCCN(C(=O)C2CCCC2)C3)c1	none
O=C(Nc1ccc2c(c1)OCO2)C1CCN(c2cc(N3CCCCC3)ncn2)CC1	mHTT CaM bind 56
O=[N+]([O-])c1ccc(O)c(C2=NNC(c3ccncc3)C2)c1 (configuration not stated)	none
CCN(CC)C(=O)C1CCN(c2nc3ccc(-c4cccs4)nc3s2)CC1	mHTT CaM bind 64
O=C(Nc1ccc(Cl)c(Cl)c1)N1CCCN(Cc2ccccc2)C1	mHTT CaM bind 95
